In the library only some 3.9% were active in any assay of this set; here they are far more common.
BoNT-F LC inh – BoNT/F light chain protease inhibitors, primary screen, biochemical, flow cytometry, MLPCN library. Botulinum neurotoxin type F light chain protease (Clostridium botulinum). Multiplex microsphere protease cleavage assay. inhibition, % at 10 µM. 360,000 tested, 0.22% active; in the data active means inhibition above about 35%, passing the limit was not always enough; inconclusive means no clear call, values can overlap the other calls
SARS 3CLpro inh – SARS-CoV 3CLpro protease inhibitors, primary screen, biochemical, quenched FRET | recombinant SARS-CoV 3CLpro, quenched FRET peptide cleavage | inhibition, % at 6 µM | 290,000 tested, 0.14% active; in the data active means inhibition above about 12%
BoNT-A LC inh2 – BoNT/A light chain protease inhibitors, primary screen, biochemical, flow cytometry, MLPCN library. inhibition, % at 10 µM. 360,000 tested, 0.17% active. AID 588499, 2011. multiplex microsphere protease substrate cleavage. Botulinum neurotoxin type A light chain protease (Clostridium botulinum A str. ATCC 3502)
DUSP3 inh – VHR1 phosphatase inhibitors, primary screen, biochemical, absorbance, uHTS; recombinant VHR phosphatase, pNPP absorbance; AID 1654, 2009; inhibition, % at 13.3 µM; Dual specificity protein phosphatase 3 (Homo sapiens), P51452; 290,000 tested, 0.52% active; in the data active means inhibition above about 50%
Anthrax LF prot – Bacillus anthracis LF protease inhibitors, primary screen, biochemical, multiplex microsphere, MLPCN library; Lethal factor (Bacillus anthracis), P15917; multiplex microsphere protease cleavage assay; inhibition, % at 10 µM; 360,000 tested, 0.12% active
Bead autofluor – compound fluorescence in toxin protease inhibitor counterscreen; compound autofluorescence counterscreen, microsphere flow cytometry; stronger effect = higher value; fluorescence intensity (no concentration beside the values); 360,000 tested, 3.1% active; in the data active means fluorescence intensity above about 16000; inconclusive means no clear call, values can overlap the other calls
Numbers stand for hits; - = inactive; ? = inconclusive; . = no result shown. Unless noted, no stated cut-off is given here; in the data, active means inhibition above about 30%; inconclusive means no clear call, values can overlap the other calls; inactive means below that.

SMILES | BoNT-F LC inh | SARS 3CLpro inh | BoNT-A LC inh2 | DUSP3 inh | Anthrax LF prot | Bead autofluor
CC1CCCN(c2ccc3nncn3n2)C1 (stereo not given) | - | - | - | - | - | -
N#C/C(=C\C=C\c1ccccc1)c1nc(-c2ccc3c(c2)OCO3)cs1 | - | - | 52 | - | - | -
CCOc1ccc(S(=O)(=O)N2CCN(S(=O)(=O)c3ccc(OCC)cc3)C(C)C2)cc1 (stereo not given) | - | - | - | - | - | 17504
Cc1[nH]nc(SCC(=O)NC2CCCCC2)c1[N+](=O)[O-] | - | - | - | 54 | - | -
CCN(CC)C(=O)CSc1nnc(-c2ccccc2)n1N | - | - | - | - | - | 21307
Cc1nn(-c2ccc(F)cc2F)c2c1-c1nc(N3CCCC3)ncc1CC2 | - | - | ? | - | - | 23757
CC1CC(C)(C)N2C(=O)C3(Nc4ccccc4S3)c3cccc1c32 (stereo not given) | - | - | ? | - | - | 22846
Cc1ccc(CNC(=O)CCc2cn(C)c3ccccc23)cc1 | - | - | - | - | - | -
O=C(O)C1CC(=O)N(c2ccc(OCc3ccc(Br)cc3)cc2)C1 (stereo not given) | - | - | - | - | - | -
COc1ccc(-c2nnc3sc(-c4ccccn4)nn23)cc1 | . | . | . | - | . | .
O=C(C1CC(=O)N(c2ccccc2)C1)N1CCN(C2=NS(=O)(=O)c3ccccc32)CC1 (stereo not given) | - | - | - | - | - | 23523
COC(=O)c1ccccc1OCC(=O)NC1CCCCC1 | - | - | - | - | - | 21631
CCC(Sc1nc2cc3c(cc2c(=O)n1Cc1ccco1)OCO3)C(=O)Nc1cccc(OC)c1 (stereo not given) | - | - | - | - | - | 21154
COc1ccc(C(=O)NC2(C(F)(F)F)N=C3SCCN3C2=O)cc1 (stereo not given) | - | - | - | - | - | -
O=C(O)CSc1nc(-c2ccccc2)c(-c2ccccc2)[nH]1 | - | - | - | - | - | -
COc1ccc(Nc2nc(N3CCCC3)c3ccccc3n2)cc1 | - | - | - | - | - | -
O=S1(=O)CCC(NS(=O)(=O)/C=C/c2ccccc2)C1 (stereo not given) | - | - | - | - | - | 22642
CC(C)NC(=O)c1c(O)c2ccccc2[nH]c1=O | - | - | - | - | - | -
COCCCNC(=O)Cn1cc(C(C)=O)c2ccccc21 | - | - | - | - | - | 20880
O=C(Nc1ccc(S(=O)(=O)Nc2nccs2)cc1)c1nn(-c2ccccc2)ccc1=O | - | - | - | - | - | -
Cc1c(C(=O)N2CCCCC2)oc2ccccc12 | - | . | - | . | - | -
CCCCN1C(=O)NC(=O)C2(Cc3c(nc4c(C)cccn4c3=O)N3CCc4ccccc4C32)C1=O (stereo not given) | - | - | - | - | - | -
O=C(O)CN1C(=O)/C(=C\c2cc(Br)ccc2OCc2ccc(Cl)cc2)SC1=S | - | - | - | 57 | - | -
CCS(=O)(=O)Nc1c(C)n(C)n(-c2ccccc2)c1=O | - | - | - | - | - | -
COc1cccc(-c2nnc3sc(-c4ccccn4)nn23)c1 | - | - | - | - | - | -
SMILES | BoNT-F LC inh | SARS 3CLpro inh | BoNT-A LC inh2 | DUSP3 inh | Anthrax LF prot | Bead autofluor
O=C(COc1ccc([N+](=O)[O-])cc1Cl)N1CCOCC1 | - | - | - | - | - | -
CC1=Nc2ccccc2/C1=C\c1nc(-c2ccccc2)oc1O | - | - | - | - | - | -
CCn1c(SCC(=O)OC)nnc1-c1ccc(C)cc1 | - | - | - | - | - | -
Cc1ccc(O)c(C(=O)c2coc(=N)c(C(=O)NC(C)C)c2)c1 | - | - | ? | - | - | 20781
O=C1N2CCCc3cccc(c32)C12Nc1ccccc1S2 (stereo not given) | - | - | - | - | - | -
Cc1nc(SCC(=O)c2cc(C)n(C3CC3)c2C)c2ccccc2n1 | - | . | - | . | - | -
COc1ccc(C2=Nn3c(nnc3-c3ccco3)SC2)cc1 | - | - | - | - | - | 17209
COc1ccc(CNC2CCCCC2C)c(OC)c1 (stereo not given) | - | - | - | - | - | 22181
Cc1c(Cl)cccc1NC(=O)C1=COCCO1 | - | . | - | . | - | -
O=C(c1cccc(C(F)(F)F)c1)N1CCC(O)(CS(=O)(=O)Cc2ccccc2Cl)CC1 | - | - | ? | - | - | 20377
CC1(C)CC(=O)c2c(O)cc(OCc3ccc(Br)cc3)cc2O1 | - | - | - | - | - | 22502
CCCCN1C(=O)C(NC(=O)c2cccnc2)(C(F)(F)F)C2=C1CC(C)(C)CC2=O (stereo not given) | - | - | - | - | - | 23010
CC1(C(=O)NS(=O)(=O)c2ccc(Cl)cc2)CCN1C(=O)C/C=C/c1ccccc1 (stereo not given) | - | . | - | . | - | -
Cc1cc(CNC[C@H]2O[C@@H](n3ccc(=O)[nH]c3=O)[C@H](O)[C@@H]2O)no1 | - | . | - | . | - | -
Cc1cccc[n+]1CC(=O)Nc1ccccc1 | 37 | - | - | - | - | -
COc1cccc(NC(=O)N(C)C[C@H]2Oc3cc(Br)ccc3S(=O)(=O)N([C@H](C)CO)C[C@H]2C)c1 | - | . | - | . | - | -
COC(=O)c1ccc(NC(=O)CCc2c(C)nc3ncnn3c2C)cc1 | - | - | - | - | - | 22498
COC(=O)c1nn(-c2ccccc2)c(=O)cc1Oc1ccccc1 | - | - | - | - | - | 22483
COc1cc(COCC(O)CN2C(C)CCCC2C)cc(OC)c1OC (stereo not given) | - | - | - | - | - | -
COc1ccccc1-n1cnc2cc(NCc3ccccn3)ccc21 | - | - | - | - | - | 22276
CCN(CC)c1ccc(Nc2nc(N3CCOCC3)c3ccccc3n2)cc1 | - | - | - | - | - | 20077
O=C(C1CCCN(c2ncnc3c2nc2n3CCCCC2)C1)N1CCN(c2cccc(Cl)c2)CC1 (stereo not given) | . | - | . | - | . | .
CC(C)CC1C(=O)N(Cc2cn(CCC3OCCCO3)nn2)CCS(=O)(=O)N1Cc1ccc(-c2ccc(Cl)nc2)cc1 (stereo not given) | - | . | - | . | - | -
Cc1ccc(O)c(NC(=O)c2cc([N+](=O)[O-])ccc2Cl)c1 | - | - | - | 52 | - | -
CC(NC(=O)c1ccccc1Br)c1nnc(SCc2ccc([N+](=O)[O-])cc2)n1C (stereo not given) | - | - | - | - | - | 19315
SMILES | BoNT-F LC inh | SARS 3CLpro inh | BoNT-A LC inh2 | DUSP3 inh | Anthrax LF prot | Bead autofluor
CCOc1ccccc1C(=O)Nc1cnn(Cc2ccc(F)cc2)c1 | - | - | - | - | - | -
CC(C)NC(=S)N/N=C/c1sc(N2CCCCC2)nc1-c1cccs1 | - | - | 33 | - | - | -
CNC(=O)C1CC(=O)N(c2ccc(OCC(=O)Nc3ccccc3)cc2)C1 (stereo not given) | - | . | - | . | - | -
O=C(Cn1cnnn1)OCC(=O)c1ccc(Cl)s1 | - | - | - | - | - | 22766
CC(C)(C)NC(=O)CSc1nnc(C2CC2)n1-c1ccccc1 | - | - | - | - | - | -
CCc1ccc(NC(=O)c2noc3c2CCCCC3)cc1 | - | - | - | - | - | -
Fc1ccc(-c2cc(C(F)(F)F)nc(-n3cncn3)n2)cc1 | - | - | - | - | - | 21601

Source: PubChem BioAssay (several laboratories)
